Experimental data reported in PubChem BioAssay AID1159580 (chemical genetic matrix, 2015).
Values joined by “and” are separate entries in the source; they are usually repeats but may differ in a detail not shown here. Equal values may be shown once. In all, about 5,500 compounds went through this assay and about 2,000 (36%) were called active. Not shown: some 18% with an inconclusive outcome. Cut-off read from the data, not from the text of the source: active = normalized growth mostly below about 0.91 (no sharp cut-off); inconclusive = no clear call, values can overlap the other calls; inactive = mostly above about 0.92. The list shows a part of the results.

Test: chemical genetic growth profiling, strain panel (AID 1159580);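 note: tested at 20 µM; growth read once vehicle control cultures reached saturation at 30 °C; 1 = growth at the plate median or of vehicle wells; lower values mean less growth of the strain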
Conditions: growth OD

Measured: normalized growth

Nc1ccncc1
inactive: S. cerevisiae deletion strains, locus YJR075W, strain HOC1, hits give low values 1.03 and 1 | S. cerevisiae deletion strains, locus YKL009W, strain mrt4, hits give low values 1.03 | S. cerevisiae deletion strains, locus YKL068W, hits give low values 0.988 | S. cerevisiae deletion strains, locus YKL085W, strain MDH1 (second series), hits give low values 0.995 | S. cerevisiae deletion strains, locus YKL085W, strain MDH1, hits give low values 0.995 | S. cerevisiae deletion strains, locus YKL160W, strain elf1, hits give low values 0.994 | S. cerevisiae deletion strains, locus YKL190W, strain CNB1, hits give low values 1.01 | S. cerevisiae deletion strains, locus YKR001C, strain vps1, hits give low values 0.931 | S. cerevisiae deletion strains, locus YKR026C, strain gcn3, hits give low values 0.984 | S. cerevisiae deletion strains, locus YKR091W, strain srl3, hits give low values 0.987 | S. cerevisiae deletion strains, locus YLL001W, strain dnm1, hits give low values 0.981 | S. cerevisiae deletion strains, locus YLL026W, hits give low values 0.999 | S. cerevisiae deletion strains, locus YLL041C, strain sdh2, hits give low values 0.989 | S. cerevisiae deletion strains, locus YLR027C, strain aat2, hits give low values 0.994 | S. cerevisiae deletion strains, locus YLR039C, strain RIC1, hits give low values 1 | S. cerevisiae deletion strains, locus YLR058C, strain SHM2, hits give low values 1.02 | S. cerevisiae deletion strains, locus YLR102C, strain apc9, hits give low values 0.97 | S. cerevisiae deletion strains, locus YLR113W, strain HOG1, hits give low values 0.958 | S. cerevisiae deletion strains, locus YLR221C, strain rsa3, hits give low values 1 | S. cerevisiae deletion strains, locus YLR258W, strain gsy2, hits give low values 0.987 | S. cerevisiae deletion strains, locus YLR262C, strain YPT6 (second series), hits give low values 0.971 | S. cerevisiae deletion strains, locus YLR262C, strain YPT6, hits give low values 1.02 | S. cerevisiae deletion strains, locus YLR268W, strain sec22, hits give low values 0.921 | S. cerevisiae deletion strains, locus YLR320W, strain mms22, hits give low values 0.993 | S. cerevisiae deletion strains, locus YLR330W, strain CHS5, hits give low values 1.01 | S. cerevisiae deletion strains, locus YLR342W, strain FKS1 (second series), hits give low values 1.02 | S. cerevisiae deletion strains, locus YLR342W, strain FKS1, hits give low values 0.991 | S. cerevisiae deletion strains, locus YLR357W, strain rsc2, hits give low values 1.01 | S. cerevisiae deletion strains, locus YLR370C, strain arc18, hits give low values 0.997 | S. cerevisiae deletion strains, locus YLR371W, strain rom2, hits give low values 0.976 | S. cerevisiae deletion strains, locus YLR384C, strain iki3, hits give low values 0.994 | S. cerevisiae deletion strains, locus YLR418C, strain cdc73, hits give low values 0.935 | S. cerevisiae deletion strains, locus YML016C, strain PPZ1, hits give low values 1.02 | S. cerevisiae deletion strains, locus YML032C, strain rad52, hits give low values 0.957 | S. cerevisiae deletion strains, locus YML120C, strain ndi1, hits give low values 0.998 | S. cerevisiae deletion strains, locus YML124C, strain tub3, hits give low values 0.977 | S. cerevisiae deletion strains, locus YMR058W, strain fet3, hits give low values 1 | S. cerevisiae deletion strains, locus YMR078C, strain ctf18, hits give low values 0.958 | S. cerevisiae deletion strains, locus YMR125W, strain sto1, hits give low values 0.984 | S. cerevisiae deletion strains, locus YMR129W, hits give low values 0.993 | S. cerevisiae deletion strains, locus YMR205C, strain PFK2, hits give low values 0.999 | S. cerevisiae deletion strains, locus YMR223W, strain ubp8, hits give low values 0.977 | S. cerevisiae deletion strains, locus YMR231W, strain pep5, hits give low values 0.995 | S. cerevisiae deletion strains, locus YMR263W, strain SAP30, hits give low values 1.02 and 1.01 | S. cerevisiae deletion strains, locus YMR307W, strain GAS1, hits give low values 1.01 | S. cerevisiae deletion strains, locus YNL067W, strain RPL9B, hits give low values 1.01 | S. cerevisiae deletion strains, locus YNL071W, strain lat1, hits give low values 0.995 | S. cerevisiae deletion strains, locus YNL128W, strain TEP1, hits give low values 1.02 | S. cerevisiae deletion strains, locus YNL153C, strain GIM3, hits give low values 1.01 and 1 | S. cerevisiae deletion strains, locus YNL175C, strain NOP13, hits give low values 1 | S. cerevisiae deletion strains, locus YNL183C, strain NPR1, hits give low values 0.912 | S. cerevisiae deletion strains, locus YNL197C, strain WHI3, hits give low values 1.01 | S. cerevisiae deletion strains, locus YNL209W, strain ssb2, hits give low values 0.993 | S. cerevisiae deletion strains, locus YNL224C, strain SQS1, hits give low values 0.998 | S. cerevisiae deletion strains, locus YNL233W, strain BNI4, hits give low values 1 | S. cerevisiae deletion strains, locus YNL248C, strain rpa49, hits give low values 0.993 | S. cerevisiae deletion strains, locus YNL250W, strain rad50, hits give low values 0.978 | S. cerevisiae deletion strains, locus YNL271C, strain bni1, hits give low values 0.942 | S. cerevisiae deletion strains, locus YNL298W, strain CLA4, hits give low values 0.966 | S. cerevisiae deletion strains, locus YNL307C, strain MCK1, hits give low values 0.947 | S. cerevisiae deletion strains, locus YNL322C, strain KRE1 (second series), hits give low values 0.99 | S. cerevisiae deletion strains, locus YNL322C, strain KRE1, hits give low values 1.01 and 1.02 | S. cerevisiae deletion strains, locus YNR049C, strain mso1, hits give low values 0.99 | S. cerevisiae deletion strains, locus YNR052C, strain pop2, hits give low values 0.974 | S. cerevisiae deletion strains, locus YOL006C, strain TOP1, hits give low values 0.996 | S. cerevisiae deletion strains, locus YOL012C, strain htz1 1.65 | S. cerevisiae deletion strains, locus YOL147C, strain pex11, hits give low values 0.956 | S. cerevisiae deletion strains, locus YOR001W, strain rrp6, hits give low values 0.993 | S. cerevisiae deletion strains, locus YOR061W, strain CKA2, hits give low values 1.02 | S. cerevisiae deletion strains, locus YOR069W, strain VPS5, hits give low values 1.02 | S. cerevisiae deletion strains, locus YOR070C, strain gyp1, hits give low values 0.999 | S. cerevisiae deletion strains, locus YOR080W, strain dia2, hits give low values 0.99 | S. cerevisiae deletion strains, locus YOR083W, strain WHI5 (second series), hits give low values 0.998 | S. cerevisiae deletion strains, locus YOR083W, strain WHI5, hits give low values 1 | S. cerevisiae deletion strains, locus YOR106W, strain vam3, hits give low values 1.01 | S. cerevisiae deletion strains, locus YOR136W, strain idh2, hits give low values 0.974 | S. cerevisiae deletion strains, locus YOR144C, strain elg1, hits give low values 0.963 | S. cerevisiae deletion strains, locus YOR184W, strain ser1, hits give low values 0.904 | S. cerevisiae deletion strains, locus YOR231W, strain MKK1, hits give low values 0.968 | S. cerevisiae deletion strains, locus YOR265W, strain rbl2, hits give low values 0.991 | S. cerevisiae deletion strains, locus YOR270C, strain vph1, hits give low values 0.98 | S. cerevisiae deletion strains, locus YOR290C, strain snf2, hits give low values 1 | S. cerevisiae deletion strains, locus YOR316C, strain cot1, hits give low values 0.973 | S. cerevisiae deletion strains, locus YPL051W, strain arl3, hits give low values 0.988 | S. cerevisiae deletion strains, locus YPL055C, strain LGE1, hits give low values 1.07 | S. cerevisiae deletion strains, locus YPL078C, strain atp4, hits give low values 0.995 | S. cerevisiae deletion strains, locus YPL106C, strain sse1, hits give low values 1 | S. cerevisiae deletion strains, locus YPL240C, strain hsp82, hits give low values 0.983 | S. cerevisiae deletion strains, locus YPL241C, strain CIN2, hits give low values 1.01 | S. cerevisiae deletion strains, locus YPL256C, strain CLN2, hits give low values 0.946 | S. cerevisiae deletion strains, locus YPR119W, strain clb2, hits give low values 0.947 | S. cerevisiae deletion strains, locus YPR141C, strain kar3, hits give low values 0.99 | S. cerevisiae deletion strains, locus YPR163C, strain tif3, hits give low values 0.959 | S. cerevisiae deletion strains, locus YPR167C, strain met16, hits give low values 0.969 | S. cerevisiae deletion strains, strain wtn01, hits give low values 0.963 | S. cerevisiae strains, strain wild type, hits give low values 1.02
